High-throughput results deposited in PubChem BioAssay by National Center for Advancing Translational Sciences (NCATS).
NS1 function inh: qHTS Assay for Inhibitors of Influenza NS1 Protein Function; actives 0.4% (n = 270,000); Potency, µM (series often up to 46.1 µM), without a hit: top-dose activity, positive = more growth; AID 2326, 2010; also: actives are rising curves; nearly all actives have a fitted effect of over 50% in size
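Compounds were scored for reversing the slow growth caused by influenza A NS1 in S. cerevisiae, measured by optical density at 600 nm. Assay medium contained 2% galactose at pH 6.0; NS1-free yeast of the same strain were the positive control.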
Pf growth 96h: Primary qHTS for delayed death inhibitors of the malarial parasite plastid, 96 hour incubation; actives 6.9% (n = 320,000); P. falciparum luciferase reporter growth, 96 h; Potency, µM (titrated, usually from 28.7 µM), without a hit: at the top dose activity change, negative = inhibition, actives largely listed as inhibitors; AID 504834, 2011; active = well fitted inhibition curve with a large enough effect; inconclusive = small, poorly fitted or top-dose-only effect, or another doubt; inactive = no such curve, though single readings can be large or run the other way; also: % is scaled to controls: 0 for no effect and ±100 for the full control effect
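P. falciparum expressing integrated firefly luciferase grown in erythrocytes (2% hematocrit, 0.05% parasitemia final) with compounds for 96 hours at 37 C, 5% CO2. Growth inhibition read as loss of luminescence after adding luciferase detection reagent.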
Pf growth 48h: Primary qHTS for delayed death inhibitors of the malarial parasite plastid, 48 hour incubation; P. falciparum luciferase growth in erythrocytes, 48 h; Potency, µM (series often up to 28.7 µM), without a hit: at the top dose activity change, negative = inhibition, usual class: inhibitors; actives 5.9% (n = 310,000); AID 504832, 2011; active = well fitted inhibition curve with a large enough effect; inconclusive = small, poorly fitted or top-dose-only effect, or another doubt; inactive = no such curve, though single readings can be large or run the other way; also: % is scaled to controls: 0 for no effect and ±100 for the full control effect
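Cell-based growth assay: transgenic P. falciparum expressing firefly luciferase, cultured in red cells within RPMI 1640 containing 0.5% w/v Albumax, 24 mM bicarbonate and gentamycin. A drop in luciferase activity indicates inhibition.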
RE007 growth inh: qHTS Assay for Inhibitors of the HIV-1 protein Vpr | S. pombe RE007 Vpr strain, BacTiter-Glo ATP luminescence, 24 h | Potency, µM (titrated, usually from 92.2 µM), for the others: at the top dose activity change, negative = less growth, actives largely listed as inhibitors | actives 0.21% (n = 360,000); active = well fitted falling curve with a large enough effect; inconclusive = small, poorly fitted or top-dose-only effect; inactive = no such curve, though single readings can be large or run the other way; also: % is scaled to controls: 0 for no effect and ±100 for the full control effect; nearly all actives have a fitted effect of over 50% in size
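Fission yeast strain RE007, carrying one chromosomally integrated HIV-1 vpr copy, was seeded at OD 0.01 in PMG+AL medium with 23 nL pinned compound. After 24 h at 30 °C and 99% humidity, viability was read by BacTiter-Glo luminescence.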
SARS PLpro yeast: qHTS of Yeast-based Assay for SARS-CoV PLP. S. cerevisiae expressing SARS-CoV PLpro, growth rescue. Potency, µM (top dose mostly 32.9 µM), for inactives: at the highest dose activity, positive = growth rescue, hits mostly activators. actives 0.19% (n = 330,000). AID 485353, 2010; also: 0% is about no effect; nearly all actives have a fitted effect of over 55% in size
The depositor's hits bear a star; ? = inconclusive; . = no result given; [ ] = dose if it differs, or a comment. Hits are enriched below; roughly 9.5% of the tested compounds scored in any of these assays. Unless noted, calls follow the shape of the full dose curve. Potency is read from the fitted curve at half-maximal effect.

SMILES | NS1 function inh | Pf growth 96h | Pf growth 48h | RE007 growth inh | SARS PLpro yeast
COc1ccc(NC(=O)CSCC(=O)N(C)CC(=O)Nc2cccc3ccccc23)cc1 | . | 2% | 7% | 12% | -4%
CC(=O)c1ccc(Nc2cc(C)nc3ccc(C)cc23)cc1 | -2% | 4% | 3.7µM* | -2% | 0%
CCC(=O)N1N=C(c2ccccc2)CC1c1ccccc1 (configuration not stated) | -10% | ? | ? | -11% | -3%
COc1cccc(OC)c1NC(=O)C1CCCN1C(=O)Nc1ccccc1F (configuration not stated) | -4% | 53% | 11% | 3% | -14%
COC(=O)c1ccccc1NC(=O)CSc1nncn1C | . | -4% | 12µM* | 3% | 0%
CCOC(=O)c1c(C)oc2c1c(C=NCc1ccccn1)c(O)c1ccccc12 | -41% | ? | 2.1µM* | -6% | -13%
CC(c1cc2ccccc2s1)N(O)C(N)=O (configuration not stated) | . | 0.38µM* | 7% | . | 1%
Cc1ccc(C(C)C)c(OCC(=O)Nc2ccccc2N2CCN(C)CC2)c1 | 3% | 24% | 6.6µM* | 1% | 6%
COc1ccc(C(=O)N/N=C/C(=O)c2ccccc2)cc1 | -12% | 0% | 55% | -21% | -10%
Cc1nc2cc(-c3ccc(Cl)cc3)nn2c(C)c1CCC(=O)NC(C)c1ccc2c(c1)OCCO2 (configuration not stated) | -16% | ? | ? | 8% | -52%
CCN(CC)S(=O)(=O)c1cccc(NC(=O)COC(=O)C2=COCCO2)c1 | . | -29% | -20% | -5% | -3%
CN1CCc2nc(NC(=O)c3cccc(S(=O)(=O)N4CCc5ccccc54)c3)sc2C1 | ? | 58% | 5.9µM* | -4% | -3%
O=C(COC(=O)c1ccc(S(=O)(=O)C(F)F)cc1)Nc1cccnc1Cl | . | 11% | -19% | 5% | -1%
C[C@@H]1CN([C@H](C)CO)C(=O)CCCn2nncc2CO[C@H]1CN(C)Cc1cccc2c1OCCCO2 | . | . | . | -2% | .
Clc1cccc(Cl)c1-c1noc(CN2CCOCC2)n1 | 3% | ? | 10µM* | -13% | 0%
CC1(C)Cc2c(sc3c2c(=N)n(Cc2ccco2)c(=O)n3Cc2ccc(F)cc2)CO1 | -33% | ? | ? | 35% | -13%
O=C1c2ccccc2C(=O)N1C[C@]1(C(=O)O)NCCS1(=O)=O | 2% | . | . | . | .
COc1ccccc1NS(=O)(=O)c1cccc(NC(=O)Nc2cccc(Cl)c2)c1 | ? | ? | ? | 9% | 5%
Cc1ccc(Cn2ccc(NC(=O)c3cc(-c4ccco4)on3)n2)cc1 | -2% | 19% | 10µM* | -2% | 9%
Oc1c(Br)cc(/C=N/Nc2ccc(Cl)nn2)cc1Br | -29% | 1µM* | 0.52µM* | 6% | -8%
Cc1ccc2c(c1)nnn2C1CCN(CC(=O)Nc2ccccc2N2CCOCC2)CC1 | -33% | 37% | 2.1µM* | 8% | 1%
O=C(O)Cn1nc(-c2ccc(Cl)cc2)ccc1=O | 0% | 13µM* | 3%[0.00184 µM] | 8% | 2%
Cc1cc(NC(=O)CSCC(=O)N2CCN(c3cccc(C(F)(F)F)c3)CC2)no1 | . | -23% | ? | 11% | 5%
COc1ccccc1NS(=O)(=O)c1cccc(C(=O)N/N=C(\C)c2ccc(-n3ccnc3)cc2)c1 | 9% | 13µM* | . | -5% | 11%
Cc1ccc(S(=O)(=O)NC2c3cccc4cccc(c34)C2Sc2nc(C)cc(C)n2)cc1 (configuration not stated) | -3% | 8.3µM* | 10µM* | 20% | 30%
SMILES | NS1 function inh | Pf growth 96h | Pf growth 48h | RE007 growth inh | SARS PLpro yeast
COc1ccc(-c2cc(C(F)(F)F)nc(SCC(=O)NCc3cccs3)n2)cc1 | 15% | ? | 12µM* | 3% | -6%
CCCCCCN1C[C@@H](O)[C@H](n2cc(C3CC3)nn2)C[C@@H]1c1ccc(C)cc1 | . | . | . | -13% | .
CC(=O)NCC(=O)OC(C(=O)c1ccccc1)c1ccc(Cl)cc1 (configuration not stated) | -10% | ? | -20% | 23% | -2%
CS(=O)(=O)c1ccc(Sc2nc3ccccc3[nH]2)c([N+](=O)[O-])c1 | -17% | ? | ? | 18% | -8%
NC1=NC[C@H](Cc2ccccc2)N1CCCCC1CCCCC1 | -8% | 12µM* | ? | -12% | -5%
COc1cc2c(=O)n(Cc3ccccc3)c(=O)n(CC(=O)NCc3ccco3)c2cc1OC | -3% | 3.7µM* | ? | -10% | -1%
CC1(C)CN(Cc2ccccc2)C(=O)[C@H]1CC(=O)Nc1ccc(Br)cc1 | . | . | . | 0% | .
CCOC(=O)N1CCN(C(=O)/C(=C/c2ccc(F)cc2)NC(=O)c2ccccc2)CC1 | 5% | 3.3µM* | -24% | 12% | -1%
C/C(=N/NC(=O)c1cc(C)[nH]n1)c1ccncc1 | -6% | ? | 47% | -16% | -1%
COC(=O)c1c(NC(=O)c2c(-c3ccccc3Cl)noc2C)sc2c1CCC2 | 7% | 2.1µM* | . | -3% | 1%
COC(=O)c1ccc(Nc2c([N+](=O)[O-])ccc3nonc23)cc1 | -1% | ? | -7% | -7% | 1%
COc1ccc(NC(=O)COC(=O)C2CC2)cc1S(=O)(=O)N1CCCCC1 | . | ? | 13µM* | 6% | 5%
CCOC(=O)c1ccc(N2CCN(c3ccccc3F)CC2)c(NC(=O)Nc2cccc(OC)c2)c1 | ? | ? | 5.2µM* | 2% | 0%
Nc1ccc(S(=O)(=O)NCCS(=O)(=O)O)cc1 | 0% | . | . | . | .
COc1ccc(CNC(=O)CN2C(=O)C3CCCN3c3ncc(Cl)cc32)cc1 (configuration not stated) | 8% | . | ? | 12% | -5%
Cc1c(NC(=O)COc2cccc(Br)c2)c(=O)n(-c2ccccc2)n1C | 16% | 1% | 9% | 2% | 10%
